Assay results taken from PubChem BioAssay (EPA / NIEHS).
Calls of active or inactive are those of the source. How the source made its calls: active means hit-call score of the fitted dose curve at least 0.9, where 1 is the maximum; inactive means score below 0.9.

Experiments:
[1] = molecular target: Paired box protein Pax-6 (Homo sapiens) (UniProt P26367); experiment: ATG_Pax6_CIS: Attagene CIS-FACTORIAL HepG2 Assay for human Paired Box 6 (PAX6) (AID 2282956); details: HepG2 CIS-FACTORIAL PAX6 reporter transcription, RNA readout; actives raise or lower the signal
Sequence of Paired box protein Pax-6 (Homo sapiens) (P26367 whole entry, looked up): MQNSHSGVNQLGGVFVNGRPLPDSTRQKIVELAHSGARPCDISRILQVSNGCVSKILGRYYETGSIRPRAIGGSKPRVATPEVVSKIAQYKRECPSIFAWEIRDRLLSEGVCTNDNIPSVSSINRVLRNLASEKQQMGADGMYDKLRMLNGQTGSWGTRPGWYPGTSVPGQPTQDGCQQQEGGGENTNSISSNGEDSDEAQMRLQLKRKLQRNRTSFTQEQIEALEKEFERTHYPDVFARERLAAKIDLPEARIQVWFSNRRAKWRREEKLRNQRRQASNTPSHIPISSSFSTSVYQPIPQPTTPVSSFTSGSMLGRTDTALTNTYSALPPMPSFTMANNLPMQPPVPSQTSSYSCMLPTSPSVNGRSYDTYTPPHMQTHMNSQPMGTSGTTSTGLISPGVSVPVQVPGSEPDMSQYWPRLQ
Summary of the method: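 After twenty-four hours of chemical exposure, transfected HepG2 cells are harvested for RNA. Cis-promoter reporter transcripts are amplified, fluorescently labelled and sized by capillary electrophoresis, with gain and loss of signal scored against DMSO.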

[2] = ATG_PXRE_CIS: Attagene CIS-FACTORIAL HepG2 Assay for human Pregnane X Receptor Element (PXRE) (AID 2282957); details: HepG2 Attagene CIS-FACTORIAL PXRE reporter, mRNA; actives raise or lower the signal
Summary of the method: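 Transfect HepG2 with MRTUs (cis promoter elements); dose chemical, incubate 24 h; isolate RNA, RT with oligo(dT), PCR, 6-FAM label, HpaI cut, CE. Gain/loss fit vs DMSO.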

[3] = ATG_PPRE_CIS: Attagene CIS-FACTORIAL HepG2 Assay for human Peroxisome Proliferator-activated Response Element (PPRE) (AID 2282958); details: HepG2 PPRE cis-element reporter, Attagene transcription factor profiling; actives raise or lower the signal
Summary of the method: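 Multiplexed reporter transcription units under cis-regulatory promoters were transfected into HepG2 cells to capture endogenous factor activity. A 24 h incubation preceded RNA isolation and fluorescent RT-PCR fragment analysis.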

[4] = ATG_Sox_CIS: Attagene CIS-FACTORIAL HepG2 Assay for human SRY-box transcription factor (SOX) (AID 2282960); details: HepG2 Attagene cis-factorial SOX reporter, mRNA; actives raise or lower the signal
Summary of the method: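 After 24 h of chemical treatment, transfected HepG2 reporter cells are lysed for total RNA. Transcript levels come from RT-PCR with labelled primer extension and capillary electrophoresis, analysed bidirectionally versus DMSO.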

[5] = molecular target: Transcription factor Sp1 (Homo sapiens) (UniProt P08047); experiment: ATG_Sp1_CIS: Attagene CIS-FACTORIAL HepG2 Assay for human Specificity Protein 1 (Sp1) (AID 2282961); details: HepG2 Sp1 cis-reporter transcription, actives raise or lower the signal
Sequence of Transcription factor Sp1 (Homo sapiens) (P08047 whole entry, looked up): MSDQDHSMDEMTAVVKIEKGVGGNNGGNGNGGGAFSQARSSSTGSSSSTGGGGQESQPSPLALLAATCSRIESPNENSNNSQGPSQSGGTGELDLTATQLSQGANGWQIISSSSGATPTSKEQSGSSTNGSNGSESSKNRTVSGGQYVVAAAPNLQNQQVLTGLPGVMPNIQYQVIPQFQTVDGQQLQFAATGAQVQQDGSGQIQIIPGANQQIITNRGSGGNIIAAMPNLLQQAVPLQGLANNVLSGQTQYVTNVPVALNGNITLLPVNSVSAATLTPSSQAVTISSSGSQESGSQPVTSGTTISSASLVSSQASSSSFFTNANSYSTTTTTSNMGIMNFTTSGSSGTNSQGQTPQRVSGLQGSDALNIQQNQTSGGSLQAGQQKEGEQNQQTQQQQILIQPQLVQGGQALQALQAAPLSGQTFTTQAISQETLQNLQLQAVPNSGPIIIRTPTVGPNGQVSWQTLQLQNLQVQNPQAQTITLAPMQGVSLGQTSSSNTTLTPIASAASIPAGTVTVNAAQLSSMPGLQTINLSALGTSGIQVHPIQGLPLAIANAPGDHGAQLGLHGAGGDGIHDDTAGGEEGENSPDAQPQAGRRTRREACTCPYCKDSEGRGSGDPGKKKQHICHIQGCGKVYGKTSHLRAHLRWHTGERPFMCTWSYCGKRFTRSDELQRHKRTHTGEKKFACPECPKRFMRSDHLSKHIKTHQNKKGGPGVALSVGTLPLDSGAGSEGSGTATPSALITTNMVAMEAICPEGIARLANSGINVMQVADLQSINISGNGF
Summary of the method: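 Sp1-driven reporter mRNA, read as capillary electrophoresis fluorescence after RT-PCR, in transiently transfected HepG2 cells dosed for 24 h; signal change in either direction relative to DMSO.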

[6] = ATG_SREBP_CIS: Attagene CIS-FACTORIAL HepG2 Assay for human Sterol Regulatory Element Binding (SREBP) (AID 2282962); details: HepG2 Attagene cis-factorial SREBP reporter, mRNA; actives raise or lower the signal
Summary of the method: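 Twenty-four hours after chemical dosing of transfected HepG2 cultures, reporter RNA was converted to cDNA, amplified, end-labelled with 6-FAM and resolved by capillary electrophoresis. Responses were fitted relative to DMSO.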

[7] = molecular target: Signal transducer and activator of transcription 3 (Homo sapiens) (UniProt P40763); experiment: ATG_STAT3_CIS: Attagene CIS-FACTORIAL HepG2 Assay for human Signal Transducer and Activator of Transcription 3 (STAT3) (AID 2282963); details: HepG2, Attagene cis-factorial STAT3 reporter transcription; actives raise or lower the signal
Sequence of Signal transducer and activator of transcription 3 (Homo sapiens) (P40763 whole entry, looked up): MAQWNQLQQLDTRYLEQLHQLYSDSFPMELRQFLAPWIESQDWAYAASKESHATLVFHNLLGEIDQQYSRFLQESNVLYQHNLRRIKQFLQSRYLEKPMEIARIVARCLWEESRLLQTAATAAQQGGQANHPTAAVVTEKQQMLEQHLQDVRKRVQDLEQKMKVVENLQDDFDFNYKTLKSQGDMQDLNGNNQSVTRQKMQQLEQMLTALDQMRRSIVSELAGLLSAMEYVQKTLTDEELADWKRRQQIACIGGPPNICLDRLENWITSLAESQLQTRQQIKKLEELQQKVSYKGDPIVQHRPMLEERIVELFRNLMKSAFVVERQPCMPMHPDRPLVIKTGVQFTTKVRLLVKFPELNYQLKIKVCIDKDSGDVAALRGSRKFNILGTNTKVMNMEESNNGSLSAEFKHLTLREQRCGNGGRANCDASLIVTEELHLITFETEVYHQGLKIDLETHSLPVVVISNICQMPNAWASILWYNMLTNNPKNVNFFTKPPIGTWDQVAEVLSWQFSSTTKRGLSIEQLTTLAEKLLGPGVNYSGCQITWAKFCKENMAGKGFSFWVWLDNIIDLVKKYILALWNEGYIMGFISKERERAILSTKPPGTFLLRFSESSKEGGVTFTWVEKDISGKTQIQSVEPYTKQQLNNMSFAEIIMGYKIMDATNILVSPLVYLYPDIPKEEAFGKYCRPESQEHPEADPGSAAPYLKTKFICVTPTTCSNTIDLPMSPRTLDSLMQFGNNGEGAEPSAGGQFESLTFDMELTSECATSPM
Summary of the method: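 HepG2 cells transiently transfected with multiple cis-element-driven reporter units report endogenous transcription factor activity. After 24 h compound exposure, reporter mRNA is measured by RT-PCR, 6-FAM labelling, HpaI digestion and capillary electrophoresis. Fitted bidirectionally versus DMSO.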

[8] = ATG_TA_CIS: Attagene CIS-FACTORIAL HepG2 Assay for human TA Basal Promoter (AID 2282964); details: HepG2 Attagene CIS-factorial TA basal promoter reporter; actives raise or lower the signal
Summary of the method: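 HepG2 cells transiently transfected with multiplexed cis-promoter reporter units, dosed 24 h. Reporter mRNA measured by RT-PCR, 6-FAM labelling, HpaI digestion and capillary electrophoresis; bidirectional fit versus DMSO baseline, serving as background control.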

[9] = ATG_TCF_b_cat_CIS: Attagene CIS-FACTORIAL HepG2 Assay for human T-Cell-Factor with beta-catenin (TCF/b-cat) (AID 2282965); details: HepG2 TCF/beta-catenin cis-reporter transcription, actives raise or lower the signal
Summary of the method: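 Cells of the HepG2 line carry transiently transfected reporter units whose promoters respond to endogenous factors. Twenty-four hours post-dosing, reporter mRNA induction is measured by fluorescent RT-PCR and capillary electrophoresis, with DMSO as baseline.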

[10] = ATG_RORE_CIS: Attagene CIS-FACTORIAL HepG2 Assay for human RAR-related Orphan Receptor Element (RORE) (AID 2282959); details: HepG2 Attagene cis-factorial RORE reporter, mRNA; actives raise or lower the signal
Summary of the method: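 Fluorescence intensity of reporter-specific cDNA fragments, separated by capillary electrophoresis, gives the signal. Source: HepG2 liver cells transiently transfected with cis-element reporters and exposed 24 h; DMSO-normalized bidirectional fit.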

Measured: AC50

CCCOC(=O)c1c(Cl)c(Cl)c(Cl)c(Cl)c1C(=O)OCCC
inactive: [1] | [3] | [4] | [7] | [8] | [9]
active: [2] 1.64 µM | [5] 67.1 µM | [6] 100 µM

CS(=O)(=O)c1ccc(Cl)cc1
active: [2] 100 µM
inactive: [1] | [10] | [4] | [5] | [6] | [7] | [8]

NCCNc1cccc2ccccc12
inactive: [2] | [4] | [5] | [7]
active: [1] 100 µM | [3] 99.2 µM | [6] 35.6 µM

Cc1ccc2c(c1)C(=O)OC2=O
inactive: [1] | [2] | [3] | [4] | [5] | [6] | [7] | [8]

CS(=O)(=O)c1ccc(C2=C(c3ccccc3)C(=O)OC2)cc1
inactive: [1] | [3] | [10] | [4] | [6] | [7] | [8] | [9]
active: [2] 20.1 µM

CC(=O)NCCO
inactive: [1] | [2] | [3] | [10] | [4] | [6] | [7] | [8] | [9]

C=C1CC[C@H](O)C/C1=C/C=C1\CCC[C@]2(C)[C@@H]([C@H](C)/C=C/[C@H](C)C(C)C)CC[C@@H]12
active: [2] 3.32 µM
inactive: [1] | [3] | [4] | [5] | [6] | [7] | [8] | [9]

NCC1CCCC(CN)C1 (centres undefined)
inactive: [1] | [2] | [3] | [4] | [5] | [6] | [7] | [8] | [9]

CCOC(=O)[C@@H](C)Oc1ccc(Oc2nc3ccc(Cl)cc3o2)cc1
inactive: [1] | [2] | [4] | [5] | [6] | [7] | [8] | [9]
active: [3] 100 µM

BrCc1cccc(Oc2ccccc2)c1
inactive: [1] | [3] | [10] | [4] | [6] | [7]
active: [2] 26.3 µM | [9] 100 µM

COCCc1ccc(OCC(O)CNC(C)C)cc1 (centres undefined)
inactive: [1] | [3] | [4] | [5] | [6] | [7] | [8] | [9]
active: [2] 55 µM

CC1(C)C2=CCCC(C)(C)[C@]23CC[C@H]1C3
inactive: [1] | [3] | [4] | [5] | [7] | [9]
active: [2] 1.49 µM | [6] 53.2 µM

CCCCCCCCCCCCCCN(CCO)CCO
active: [2] 2.92 µM | [6] 7.35 µM
inactive: [1] | [3] | [10] | [4] | [7] | [8] | [9]

C[C@H]1O[C@@H](O[C@H]2[C@@H](O)C[C@H](O[C@H]3[C@@H](O)C[C@H](O[C@H]4CC[C@@]5(C)[C@H](CC[C@@H]6[C@@H]5C[C@@H](O)[C@]5(C)[C@@H](C7=CC(=O)OC7)CC[C@]65O)C4)O[C@@H]3C)O[C@@H]2C)C[C@H](O)[C@@H]1O
active: [1] 0.0811 µM | [2] 0.271 µM | [5] 0.042 µM | [6] 0.0822 µM | [7] 3.54 µM
inactive: [3] | [4] | [8]

O=C1NC2NC(=O)NC2N1 (centres undefined)
inactive: [1] | [3] | [10] | [4] | [6] | [7] | [9]
active: [2] 27.9 µM

Brc1ccc(Br)c(Br)c1
inactive: [1] | [2] | [10] | [4] | [5] | [6] | [7] | [8]

CCOc1ccc(NC(=O)CC(C)=O)cc1
inactive: [1] | [2] | [10] | [4] | [5] | [6] | [7] | [8]

CCCCCCC(C)(C)S
active: [2] 39 µM
inactive: [1] | [10] | [4] | [5] | [6] | [7] | [8]

Cc1ccc(S(=O)(=O)Oc2ccc(N=Nc3ccc(-c4ccc(N=Nc5c(O)ccc6cc(S(=O)(=O)O)cc(S(=O)(=O)O)c56)c(C)c4)cc3C)cc2)cc1
active: [2] 4.91 µM
inactive: [1] | [3] | [4] | [6] | [7] | [8] | [9]

CCCCCCCC(=O)OCC(O)CO (centres undefined)
inactive: [1] | [2] | [3] | [10] | [4] | [6] | [7] | [9]

CC(C)CCCCCCCCCCCCCCC(=O)O
inactive: [1] | [2] | [3] | [10] | [4] | [6] | [7] | [8] | [9]

C1=CC2C3C=CC(C3)C2C1 (centres undefined)
active: [2] 36.3 µM
inactive: [1] | [10] | [4] | [5] | [6] | [7] | [8]
